Rows were chosen to be rich in hits. Some 2.8% of all compounds tested hit in one or more screens of this group.
B2AR arrestin: qHTS assay of beta-arrestin-biased ligands of beta2-adrenergic receptor. Beta-2 adrenergic receptor (Homo sapiens), P07550. beta-arrestin recruitment to beta2AR, cell-based reporter. Potency, µM (highest dose often 46.1 µM), most hits filed as activators. 330,000 compounds, 0.02% hits; active = well fitted activation curve with a large enough effect; also: nearly all actives have a fitted effect of over 65% in size
Giardia kill: Small Molecules that selectively kill Giardia lamblia: qHTS; Giardia lamblia trophozoite viability; activity change, % at 7.66 µM, hits read low; 340,000 compounds, 0.15% hits; AID 540267, 2011; in the data active = activity change below about -80%;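 also: parasites exposed to compound for two days anaerobically before the ATP read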
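Giardia trophozoites, 100 cells per well, were exposed to compounds for 48 hrs at 37 deg C under anaerobic conditions; viability was then read as ATP content by bioluminescence after 15-30 min at room temperature.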
D3 ag: qHTS of D3 Dopamine Receptor Agonist: qHTS | D3R DiscoveRx beta-arrestin cells, luminescence, 90 min | 410,000 compounds, 0.58% hits | max activation, % | D(3) dopamine receptor (Homo sapiens), P35462; in the data active = max activation above about 30%
Target sequence (P35462 whole entry, looked up): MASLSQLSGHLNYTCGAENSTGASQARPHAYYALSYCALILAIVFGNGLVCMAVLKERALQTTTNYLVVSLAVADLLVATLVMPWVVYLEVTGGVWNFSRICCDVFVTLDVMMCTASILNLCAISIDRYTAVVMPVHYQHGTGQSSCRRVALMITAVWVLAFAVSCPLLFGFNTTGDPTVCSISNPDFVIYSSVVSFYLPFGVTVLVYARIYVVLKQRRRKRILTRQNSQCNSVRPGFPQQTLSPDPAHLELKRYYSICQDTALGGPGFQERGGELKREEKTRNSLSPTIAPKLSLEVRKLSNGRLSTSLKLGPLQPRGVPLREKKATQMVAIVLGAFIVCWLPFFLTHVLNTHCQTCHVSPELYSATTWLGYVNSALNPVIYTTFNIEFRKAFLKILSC
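Cells at 1500/well, incubated overnight, then treated with pinned compounds (dopamine as control) for 90 min at 37 degrees C. DiscoveRx reagent added for 30 - 60 minutes at room temperature; luminescence read.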
DRD3 antagonist: qHTS of D3 Dopamine Receptor Antagonist: qHTS | D(3) dopamine receptor (Homo sapiens), P35462 | D3R cells, DiscoveRx beta-arrestin luminescence, antagonist mode; active compounds read low | max response, negative = inhibition, % | 360,000 compounds, 2.5% hits | AID 652054, 2013; in the data active = max response below about -50%
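Cells plated overnight at 1500 cells/well, then exposed to library compounds with dopamine controls for 90 minutes at 37 degrees C. DiscoveRx reagent added for 30–60 minutes at room temperature; luminescence read, quantitative HTS format.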
Each line names hits and unclear results; the compound was inactive in the other large screens.

Clc1ccc(Cl)cc1	none (no result: B2AR arrestin, Giardia kill, DRD3 antagonist)
OCCCBr	none (no result: B2AR arrestin, Giardia kill, DRD3 antagonist)
CN1CCN(Cc2c(F)cccc2Cl)CC1	none
COc1ccc(CN2CCCC(C(=O)c3cccc(Cl)c3)C2)cc1 (centres undefined)	DRD3 antagonist -73
CN1CCc2cccc(Cl)c2CC1	DRD3 antagonist -78
CCN(CC)CCc1c[nH]c2ccccc12	none (no result: B2AR arrestin, Giardia kill, DRD3 antagonist)
CC(C)(C)c1cc(C=C(C#N)C#N)cc(C(C)(C)C)c1O	D3 ag 50
N#CC(C#N)=Cc1ccc(O)c(O)c1	none
c1ccc(CCN2CCC(N3CCN(c4ccccc4)CC3)CC2)cc1	D3 ag 69
O=C(c1ccc2c(c1)OCO2)C1CCCN(Cc2ccc(F)c(F)c2)C1 (centres undefined)	DRD3 antagonist -52
COc1ccc(Cl)cc1C(=O)C1CCCN(CCO)C1 (centres undefined)	DRD3 antagonist -50
COP(=S)(OC)Oc1cc(Cl)c(Cl)cc1Cl	none (no result: B2AR arrestin, Giardia kill, DRD3 antagonist)
CCCCn1c(O)c(C(CC)=NCCCN(C)C)c(=O)[nH]c1=O	DRD3 antagonist -64
CCN(CC)CCOC(=O)C(C)(c1ccccc1)c1ccccc1	none (no result: B2AR arrestin, Giardia kill, DRD3 antagonist)
O=C(COc1ccccc1)N1CCN(CC(O)COc2ccccc2)CC1 (centres undefined)	DRD3 antagonist -74
CCCCCCC(=O)O[C@H]1CC[C@H]2[C@@H]3CC[C@H]4CC(=O)C=C(C)[C@]4(C)[C@H]3CC[C@]12C	none (no result: B2AR arrestin, Giardia kill, DRD3 antagonist)
CC[C@H](C)[C@H]1O[C@]2(C=C[C@@H]1C)C[C@@H]1C[C@@H](C/C=C(\C)[C@@H](O[C@H]3C[C@H](OC)[C@@H](O[C@H]4C[C@H](OC)[C@@H](O)[C@H](C)O4)[C@H](C)O3)[C@@H](C)/C=C/C=C3\CO[C@@H]4[C@H](O)C(C)=C[C@@H](C(=O)O1)[C@]34O)O2	none (no result: B2AR arrestin, Giardia kill, DRD3 antagonist)
CCN(CC)CCNCC(=O)Nc1ccc(Cl)cc1C(=O)c1ccccc1	DRD3 antagonist -56

Source: PubChem
